# According to PubChem BioAssay AID1494157 (National Center for Advancing Translational Sciences (NCATS), 2020):
# Results filed as inconclusive are left out. Active and inactive are the calls of the source. Calls come from the whole dose curve.
# Assay: Confirmatory qHTS for inhibitors of MERS-S pseudo-typed particle cell entry
# Conditions: MERS-S pseudotyped particle entry, luciferase reporter; series mostly up to 57.1 µM; activity change, negative = inhibition: at the top concentration
SMILES,Potency,"activity change, negative = inhibition"
CN1CCC(=C2c3ccccc3CCc3sccc32)CC1,15.2 µM (active),
CCN(CC)CCNC(=O)c1c(C)[nH]c(/C=C2\C(=O)Nc3ccc(F)cc32)c1C,4.29 µM (active),
O=C1c2c(O)ccc(O)c2C(=O)c2c(NCCNCCO)ccc(NCCNCCO)c21,0.961 µM (active),
CNC(=O)c1cc(Oc2ccc(NC(=O)Nc3ccc(Cl)c(C(F)(F)F)c3)c(F)c2)ccn1,15.2 µM (active),
Cc1ccc(NC(=O)c2ccc(CN3CCN(C)CC3)cc2)cc1Nc1nccc(-c2cccnc2)n1,13.6 µM (active),
CC(=O)[C@]1(O)Cc2c(O)c3c(c(O)c2[C@@H](O[C@H]2C[C@H](N)[C@H](O)[C@H](C)O2)C1)C(=O)c1ccccc1C3=O,2.15 µM (active),
Oc1c(Cl)cc(Cl)c(Cl)c1Cc1c(O)c(Cl)cc(Cl)c1Cl,0.857 µM (active),
CCN1CCN(Cc2ccc(Nc3ncc(F)c(-c4cc(F)c5nc(C)n(C(C)C)c5c4)n3)nc2)CC1,0.482 µM (active),
CCCCCCCCCCCC[n+]1ccc2ccccc2c1,1.36 µM (active),
CC(=O)Oc1ccccc1C(=O)Nc1ncc([N+](=O)[O-])s1,10.8 µM (active),
Cc1cn([C@H]2C[C@H](N=[N+]=[N-])[C@@H](CO)O2)c(=O)[nH]c1=O,0.242 µM (active),
C=CC1(C)CC(=O)C2(O)C(C)(O1)C(OC(C)=O)C(OC(=O)CCN(C)C)C1C(C)(C)CCC(O)C12C (centres undefined),,0% (inactive)
C/C=C(/C)C(=O)O[C@H]1C(C)=CC23C(=O)C(C=C(CO)[C@@H](O)[C@]12O)[C@H]1[C@@H](C[C@H]3C)C1(C)C (some centres undefined),,-20.2% (inactive)
COc1cc(N)c(Cl)cc1C(=O)NC1CCN(CCCOc2ccc(F)cc2)CC1OC (centres undefined),15.2 µM (active),
CCCCCCCCCCCCOCCOCCOCCOCCOCCOCCOCCOCCOCCO,7.64 µM (active),
CCCCCCOC(=O)NC(=N)c1ccc(NCc2nc3cc(C(=O)N(CCC(=O)OCC)c4ccccn4)ccc3n2C)cc1,19.2 µM (active),
O=c1c(C2CC(c3ccc(-c4ccc(Br)cc4)cc3)Cc3ccccc32)c(O)sc2ccccc12 (centres undefined),9.61 µM (active),
CCCCN=C(N)N=C(N)N,,0% (inactive)
Cc1c(N)nc(C(CC(N)=O)NCC(N)C(N)=O)nc1C(=O)NC(C(=O)NC(C)C(O)C(C)C(=O)NC(C(=O)NCCc1nc(-c2nc(C(=O)NCCCN[C@@H](C)c3ccccc3)cs2)cs1)C(C)O)C(O[C@@H]1O[C@@H](CO)[C@@H](O)[C@H](O)[C@@H]1O[C@H]1O[C@H](CO)[C@@H](O)[C@H](OC(N)=O)[C@@H]1O)c1cnc[nH]1 (some centres undefined),,-15% (inactive)
CC(C)(C)c1ccc(C(=O)CCCN2CCC(OC(c3ccccc3)c3ccccc3)CC2)cc1,3.41 µM (active),
C[C@@H](c1nc(-c2ccc(C#N)cc2)cs1)[C@](O)(Cn1cncn1)c1cc(F)ccc1F,5.41 µM (active),
CC[C@@H]([C@H](C)O)n1ncn(-c2ccc(N3CCN(c4ccc(OC[C@@H]5CO[C@@](Cn6cncn6)(c6ccc(F)cc6F)C5)cc4)CC3)cc2)c1=O,7.64 µM (active),
O=C1CCc2ccc(OCCCCN3CCN(c4cccc(Cl)c4Cl)CC3)cc2N1,12.1 µM (active),
CCCCCCCCCCCCCC[n+]1ccc(C)cc1,2.41 µM (active),
COc1cc2nccc(Oc3ccc(NC(=O)C4(C(=O)Nc5ccc(F)cc5)CC4)cc3)c2cc1OC,12.1 µM (active),
COc1cc([C@@H]2c3cc4c(cc3C(O[C@@H]3O[C@@H]5CO[C@@H](c6cccs6)OC5[C@H](O)[C@H]3O)C3COC(=O)[C@@H]32)OCO4)cc(OC)c1O (some centres undefined),0.271 µM (active),
Cc1cc(-n2c(=O)[nH]c(=O)n(C)c2=O)ccc1Oc1ccc(S(=O)(=O)C(F)(F)F)cc1,6.81 µM (active),
CNCCCC12CCC(c3ccccc31)c1ccccc12,21.5 µM (active),
COc1ccc2cc3[n+](cc2c1OC)CCc1cc2c(cc1-3)OCO2,9.61 µM (active),
